Results from PubChem BioAssay (EPA / NIEHS).
Values joined by “and” are separate entries in the source; they are usually repeats but may differ in a detail not shown here. Identical values can stand only once. More than one record can exist for a structure, and the calls need not agree. Active and inactive are the calls of the source. Rule for the calls: active = hit-call score of the fitted dose curve at least 0.9, where 1 is the maximum; inactive = score below 0.9.

What was measured:
[1] = read-out: Plasminogen activator inhibitor-1 (PAI1), SERPINE1 (gene 5054); test: BSK_MyoF_PAI1: BioMAP Diversity Plus: MyoF Assay for Plasminogen activator inhibitor-1 (PAI1) Biomarker Activity (AID 2284256); conditions: primary human lung fibroblasts
Summary of the method: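 In this multiplexed primary-cell system, fibroblasts from human lung received compound for 24 h before ELISA detection of PAI-1; overt toxicity was checked by SRB (0.1%, TCA-fixed, 560 nm) in parallel wells.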

[2] = read-out: Interleukin-8 (IL8), CXCL8 (gene 3576); test: BSK_MyoF_IL8: BioMAP Diversity Plus: MyoF Assay for Interleukin-8 (IL8) Biomarker Activity (AID 2284261); conditions: primary human lung fibroblasts
Summary of the method: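 DMSO-normalised, upward-fitted IL-8 ELISA signal; human lung fibroblasts, 24 h chemical treatment.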

Decorin, DCN (gene 1634) = test: BSK_MyoF_Decorin: BioMAP Diversity Plus: MyoF Assay for Decorin Biomarker Activity (AID 2284265); conditions: primary human lung fibroblasts
Summary of the method: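 In this multiplexed fibroblast system, secreted or surface decorin is detected by ELISA one day after dosing, with increases scored against the DMSO vehicle.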

[3] = BSK_MyoF_SRB: Viability Assessment in the BioMAP Diversity Plus: MyoF Assay (AID 2284267); conditions: primary human lung fibroblasts;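 note: total protein by SRB absorbance in parallel cultures as cytotoxicity measure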
Summary of the method: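 In this viability endpoint, fibroblasts from human lung are treated for 24 h, TCA-fixed, SRB-stained (0.1%) and read at 560 nm. Gain of signal relative to DMSO defines activity.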

[4] = read-out: Matrix Metallopeptidase 1 (MMP1), MMP1 (gene 4312); test: BSK_MyoF_MMP1: BioMAP Diversity Plus: MyoF Assay for Matrix Metallopeptidase 1 (MMP1) Biomarker Activity (AID 2284268); conditions: primary human lung fibroblasts
Summary of the method: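 Fibroblasts from human lung receive compound for 24 h before ELISA quantitation of MMP1. DMSO serves as baseline, and the endpoint is fitted for signal gain.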

[5] = read-out: Collagen I, COL1A1 (gene 1277); test: BSK_hDFCGF_CollagenI: BioMAP Diversity Plus: hDFCGF Assay for Collagen I Biomarker Activity (AID 2284250); conditions: primary human foreskin fibroblasts
Summary of the method: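 Readout: Collagen I by ELISA after 24 h compound treatment of primary human foreskin fibroblasts. Endpoint analysed for increases relative to DMSO; total protein by SRB in parallel wells flagged cytotoxicity.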

[6] = read-out: Interferon-inducible T-cell alpha chemoattractant (ITAC), CXCL11 (gene 6373); test: BSK_hDFCGF_ITAC: BioMAP Diversity Plus: hDFCGF Assay for Interferon-inducible T-cell alpha chemoattractant (ITAC) Biomarker Activity (AID 2284251); conditions: primary human foreskin fibroblasts
Summary of the method: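 Measured by ELISA, the chemokine level serves as the endpoint in human skin fibroblast primary cultures 24 h after compound addition. Increases relative to DMSO-treated wells define activity.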

[7] = read-out: Plasminogen activator inhibitor-1 (PAI1), SERPINE1 (gene 5054); test: BSK_KF3CT_PAI1: BioMAP Diversity Plus: KF3CT Assay for Plasminogen activator inhibitor-1 (PAI1) Biomarker Activity (AID 2284252); conditions: primary human keratinocytes with fibroblasts
Summary of the method: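 In this co-culture of primary human keratinocytes and foreskin fibroblasts, PAI-1 was measured by ELISA at 24 h and fitted upward from DMSO.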

[8] = read-out: Interleukin-8 (IL8), CXCL8 (gene 3576); test: BSK_KF3CT_IL8: BioMAP Diversity Plus: KF3CT Assay for Interleukin-8 (IL8) Biomarker Activity (AID 2284254); conditions: primary human keratinocytes with fibroblasts
Summary of the method: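 Using parallel SRB-stained cultures to flag overt toxicity, the study quantified IL-8 by ELISA in human keratinocyte–foreskin fibroblast co-cultures 24 h after dosing, with DMSO as negative control and baseline.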

[9] = read-out: Vascular cell adhesion molecule 1 (VCAM1), VCAM1 (gene 7412); test: BSK_BF4T_VCAM1: BioMAP Diversity Plus: BF4T Assay for Vascular cell adhesion molecule 1 (VCAM1) Biomarker Activity (AID 2284249); conditions: primary human bronchial epithelial cells with fibroblasts
Summary of the method: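 Cell-surface VCAM-1 quantified by ELISA after 24 h chemical exposure of human bronchial epithelial/dermal fibroblast co-cultures, with SRB staining in parallel wells for cytotoxicity; DMSO baseline, positive-direction fitting.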

[10] = read-out: Monocyte Chemoattractant Protein-1 (MCP1), CCL2 (gene 6347); test: BSK_IMphg_MCP1: BioMAP Diversity Plus: IMphg Assay for Monocyte Chemoattractant Protein-1 (MCP1) Biomarker Activity (AID 2284253); conditions: primary human endothelial cells with macrophages
Summary of the method: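 ELISA readout of MCP-1 at 24 hours in IMphg co-cultures of venular endothelial cells and macrophages, normalised to DMSO; parallel cultures stained with sulforhodamine B for overt cytotoxicity.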

[11] = read-out: Macrophage Inflammatory Protein-1 Alpha (MIP1a), CCL3 (gene 6348); test: BSK_IMphg_MIP1a: BioMAP Diversity Plus: IMphg Assay for Macrophage Inflammatory Protein-1 Alpha (MIP1a) Biomarker Activity (AID 2284255); conditions: primary human endothelial cells with macrophages
Summary of the method: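 MIP-1a protein levels were quantified by ELISA after 24 h treatment of human endothelial cell–macrophage co-cultures, compared with DMSO. Parallel cultures were fixed with TCA and stained with 0.1% SRB to gauge overt cytotoxicity.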

CD69, CD69 (gene 969) = test: BSK_IMphg_CD69: BioMAP Diversity Plus: IMphg Assay for CD69 Biomarker Activity (AID 2284257); conditions: primary human endothelial cells with macrophages
Summary of the method: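 Readout is ELISA for CD69 in primary human venular endothelial cell/macrophage co-culture, taken at 24 h post-dosing. SRB staining of parallel cultures gauged overt cytotoxicity; signal increase versus DMSO defined activity.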

[12] = read-out: Eotaxin 3, CCL26 (gene 10344); test: BSK_BF4T_Eotaxin3: BioMAP Diversity Plus: BF4T Assay for Eotaxin 3 Biomarker Activity (AID 2284258); conditions: primary human bronchial epithelial cells with fibroblasts
Summary of the method: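 ELISA measurement of Eotaxin-3 after 24 h chemical exposure in a bronchial epithelial/dermal fibroblast co-culture, with DMSO as baseline. Parallel SRB staining (0.1% SRB after 10% TCA fixation, 560 nm) flagged overt cytotoxicity.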

[13] = read-out: Monocyte Chemoattractant Protein-1 (MCP1), CCL2 (gene 6347); test: BSK_BF4T_MCP1: BioMAP Diversity Plus: BF4T Assay for Monocyte Chemoattractant Protein-1 (MCP1) Biomarker Activity (AID 2284259); conditions: primary human bronchial epithelial cells with fibroblasts
Summary of the method: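 MCP-1 ELISA readout taken 24 h after dosing in the BF4T system (bronchial epithelial cells plus dermal fibroblasts). Parallel SRB total-protein staining flagged cytotoxicity; DMSO served as baseline, positive fitting direction.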

[14] = read-out: Intercellular Adhesion Molecule 1 (ICAM1), ICAM1 (gene 3383); test: BSK_BF4T_ICAM1: BioMAP Diversity Plus: BF4T Assay for Intercellular Adhesion Molecule 1 (ICAM1) Biomarker Activity (AID 2284260); conditions: primary human bronchial epithelial cells with fibroblasts
Summary of the method: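 ICAM-1 levels measured by ELISA after 24 h chemical treatment of bronchial epithelial cell/dermal fibroblast co-cultures, read against DMSO baseline. Overt cytotoxicity checked in parallel cultures by sulforhodamine B staining.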

CD90, THY1 (gene 7070) = test: BSK_BF4T_CD90: BioMAP Diversity Plus: BF4T Assay for CD90 Biomarker Activity (AID 2284262); conditions: primary human bronchial epithelial cells with fibroblasts
Summary of the method: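 CD90 levels by ELISA after 24 h treatment of human bronchial epithelial cell/dermal fibroblast cultures, analysed versus DMSO. Overt cytotoxicity checked in parallel cultures by sulforhodamine B staining.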

[15] = read-out: Interleukin-8 (IL8), CXCL8 (gene 3576); test: BSK_BF4T_IL8: BioMAP Diversity Plus: BF4T Assay for Interleukin-8 (IL8) Biomarker Activity (AID 2284263); conditions: primary human bronchial epithelial cells with fibroblasts
Summary of the method: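 Human bronchial epithelial cells with dermal fibroblasts co-culture; IL-8 measured by ELISA 24 hours after dosing, fitted vs DMSO. Cytotoxicity tracked in parallel cultures by SRB total-protein staining.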

[16] = read-out: Interleukin-1 alpha (IL1a), IL1A (gene 3552); test: BSK_BF4T_IL1a: BioMAP Diversity Plus: BF4T Assay for Interleukin-1 alpha (IL1a) Biomarker Activity (AID 2284264); conditions: primary human bronchial epithelial cells with fibroblasts
Summary of the method: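 ELISA read-out of IL-1α from bronchial epithelial cell/dermal fibroblast co-cultures 24 h after compound addition. Increases scored against DMSO negative control. Cytotoxicity monitored by sulforhodamine B staining of parallel cultures.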

KRT18 (gene 3875) = test: BSK_BF4T_Keratin818: BioMAP Diversity Plus: BF4T Assay for Keratin 818 Biomarker Activity (AID 2284266); conditions: primary human bronchial epithelial cells with fibroblasts
Summary of the method: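 Keratin 8/18 levels quantified by ELISA after 24 h chemical treatment of bronchial epithelial cell/dermal fibroblast co-cultures, fitted in positive direction relative to DMSO. Parallel SRB staining tracks overt cytotoxicity.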

Measured: AC50

Oc1c(Cl)c(Cl)c(Cl)c(Cl)c1Cl
active: [1] 7.45 µM | [2] 595 nM | Decorin, DCN (gene 1634) 10.2 µM | [3] 6.05 µM | [4] 11.5 µM

COc1ccc(O)c(C(C)(C)C)c1
inactive: [5] | [6] | [7] | [8]

O=S(=O)(O)C(F)(F)C(F)(F)C(F)(F)C(F)(F)F
inactive: all assays above

O=C(O)C(F)(F)C(F)(F)C(F)(F)C(F)(F)C(F)(F)F
inactive: all assays above

O=C(O)C(F)(F)C(F)(F)C(F)(F)C(F)(F)C(F)(F)C(F)(F)C(F)(F)C(F)(F)C(F)(F)F
active: [9] 11.8 µM and 14.2 µM | [6] 19 µM and 22 µM | [7] 41.7 µM and 33.4 µM | [10] 46.9 µM and 53.7 µM | [8] 44.9 µM | [11] 47 µM and 33.7 µM | [1] 46.7 µM and 54.8 µM | CD69, CD69 (gene 969) 45.3 µM and 42 µM | [12] 9.59 µM and 12.1 µM | [13] 9.32 µM and 8.22 µM | [14] 11.6 µM and 14.5 µM | [2] 54600 nM | CD90, THY1 (gene 7070) 19 µM and 19.4 µM | [16] 14.3 µM and 48 µM | Decorin, DCN (gene 1634) 23.6 µM and 22.3 µM | KRT18 (gene 3875) 15 µM | [3] 50 µM and 38.9 µM | [4] 45 µM
inactive: [5] | [8] | [2] | [15] | KRT18 (gene 3875) | [4]

O=C(O)C(F)(F)C(F)(F)C(F)(F)C(F)(F)C(F)(F)C(F)(F)C(F)(F)C(F)(F)F
active: [9] 12.9 µM and 11 µM | [6] 47.9 µM and 47.8 µM | [7] 48.2 µM and 41.7 µM | CD69, CD69 (gene 969) 49.9 µM and 48.7 µM | [12] 17 µM and 15.5 µM | [13] 21.7 µM and 34.2 µM | [14] 22.2 µM and 38.1 µM | [15] 48 µM and 48.7 µM | [16] 48.7 µM and 52.5 µM | KRT18 (gene 3875) 51.6 µM and 55.1 µM
inactive: all other assays above

O=S(=O)(O)C(F)(F)C(F)(F)C(F)(F)C(F)(F)C(F)(F)C(F)(F)F
inactive: all assays above

NS(=O)(=O)C(F)(F)C(F)(F)C(F)(F)C(F)(F)C(F)(F)C(F)(F)C(F)(F)C(F)(F)F
active: [9] 24.8 µM and 23.3 µM | [6] 8.34 µM and 8.29 µM | [7] 40.7 µM and 21.7 µM | [10] 45.2 µM and 50.4 µM | [8] 37.2 µM and 22.3 µM | [11] 54.8 µM and 43.3 µM | [1] 46.3 µM and 55.1 µM | CD69, CD69 (gene 969) 10 µM | [12] 20.4 µM and 12.6 µM | [13] 47.9 µM and 42 µM | [14] 47.2 µM and 36 µM | [2] 53 µM and 50.7 µM | CD90, THY1 (gene 7070) 30 µM and 21.8 µM | [15] 49.2 µM and 48.2 µM | [16] 44.9 µM and 24.2 µM | Decorin, DCN (gene 1634) 52.9 µM | KRT18 (gene 3875) 44.7 µM and 31.5 µM | [3] 43.1 µM and 42.8 µM
inactive: [5] | CD69, CD69 (gene 969) | Decorin, DCN (gene 1634) | [4]

Sc1ccccc1
inactive: [1] | [2] | Decorin, DCN (gene 1634) | [3] | [4]
